Results taken from PubChem BioAssay (Tox21).
Records with an inconclusive call do not appear. Activity calls are given as the source filed them. Unless noted, calls come from the whole dose curve.

Tests used:
[1] = qHTS assay to identify small molecule agonists of the vitamin D receptor (VDR) signaling pathway - cell viability counter screen (AID 743224; active = well fitted curve in the direction sought with a large enough effect in the repeat runs; an effect the other way counts as inactive or inconclusive; note: series mostly up to about 63 µM; % is set by controls: 0 for no effect and ±100 for the full control effect; nearly all actives have a fitted effect of over 50% in size)
Outline: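 CellTiter-Glo viability readout on VDR-bla cells, measured after 16 h of compound treatment at 37C in the same wells.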

[2] = qHTS assay to identify small molecule antagonists of the vitamin D receptor (VDR) signaling pathway - cell viability counter screen (AID 743225; active = well fitted curve in the direction sought with a large enough effect in the repeat runs; an effect the other way counts as inactive or inconclusive; note: % is set by controls: 0 for no effect and ±100 for the full control effect; nearly all actives have a fitted effect of over 50% in size)
Outline: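 Compounds were pinned onto VDR-bla HEK 293T cells together with 1-alpha,25-dihydroxyvitamin D3 at 3 nM final. After 16 h at 37C and 5% CO2 plus the reporter readout, cell viability was measured by CellTiter-Glo luminescence (30 min, room temperature).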

[3] = qHTS assay to identify small molecule agonists of the NFkB signaling pathway (AID 1159509; active = well fitted curve in the direction sought with a large enough effect in the signal ratio in the repeat runs, not every such curve was filed as active; the % refers to the signal ratio; note: series mostly up to about 61 µM; % is set by controls: 0 for no effect and ±100 for the full control effect)
Outline: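 Readout: FRET fluorescence, 405 nm excitation, 460/530 nm emission; beta-lactamase expression disrupts FRET. Cells: ME-180 stably carrying NF-kB-driven bla reporter. Compound exposure 5 hr, 37 C, 5% CO2.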

[4] = qHTS assay to identify small molecule agonists of the NFkB signaling pathway - cell viability counter screen (AID 1159515); note: series mostly up to about 61 µM; % is set by controls: 0 for no effect and ±100 for the full control effect; nearly all actives have a fitted effect of over 55% in size
Outline: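 Tox21 library compounds were tested for cytotoxicity against NFkB-bla ME-180 cells during a 5 hr exposure at 37 C. CellTiter-Glo luminescence served as the viability read-out.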

[5] = qHTS assay to identify small molecule agonists of the endoplasmic reticulum stress response signaling pathway (AID 1159516; active = well fitted activation curve with a large enough effect in the signal ratio in the repeat runs, not every such curve was filed as active; the % refers to the signal ratio; note: % is set by controls: 0 for no effect and ±100 for the full control effect)
Outline: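 Fluorescence at 460 and 530 nm (405 nm excitation) reports beta-lactamase from an ER stress response element in HeLa cells treated 5 hr at 37 C.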

[6] = qHTS assay to identify small molecule agonists of the endoplasmic reticulum stress response signaling pathway - cell viability counter screen (AID 1159517); note: series mostly up to about 61 µM; % is set by controls: 0 for no effect and ±100 for the full control effect; nearly all actives have a fitted effect of over 50% in size
Outline: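 Cytotoxicity of test compounds toward ESRE-bla HeLa cells was assessed after 5 hr exposure. The luminescent CellTiter-Glo signal was measured 30 min after reagent addition.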

[7] = molecular target: Nuclear receptor ROR-gamma (Homo sapiens) (UniProt P51449); assay: qHTS assay to identify small molecule antagonists of the retinoid-related orphan receptor gamma (ROR-gamma) signaling pathway (AID 1159521; active = well fitted curve in the direction sought with a large enough effect in the repeat runs; an effect the other way counts as inactive or inconclusive;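 note: CHO cells with doxycycline inducible ROR-gamma driving an RORE luciferase reporter; top concentration of the series differs between compounds; % is set by controls: 0 for no effect and ±100 for the full control effect; nearly all actives have a fitted effect of over 50% in size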)
Outline: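 Test compounds were applied to Tet-on RORγ CHO cells 2 h ahead of doxycycline hyclate (1 uM final). Luciferase reporter activity was quantified by luminescence after 16 h at 37 C and 5% CO2.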

[8] = qHTS assay to identify small molecule agonists of the AP-1 signaling pathway - cell viability counter screen (AID 1159525); note: nearly all actives have a fitted effect of over 55% in size
Outline: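 Each titration point was normalised to DMSO and tetra n-octyl ammonium bromide controls. The read was Cell Titer Glo luminescence after 30 min at RT, following 5 h compound exposure of ME-180 AP-1-bla cells at 37 °C.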

[9] = qHTS assay to identify small molecule agonists of the AP-1 signaling pathway (AID 1159526); note: % is set by controls: 0 for no effect and ±100 for the full control effect
[10] = qHTS assay to identify small molecule antagonists of the retinoid-related orphan receptor gamma (ROR-gamma) signaling pathway - cell viability counter screen (AID 1159520; active = well fitted curve in the direction sought with a large enough effect in the repeat runs; an effect the other way counts as inactive or inconclusive)
Outline: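 Tet-on ROR gamma CHO cells (1,000/well) were plated 4 hr, given compounds in DMSO for 2 hr at 37 C, then induced with 1 uM final doxycycline for 16 hr. Viability was read as ATP by CellTiter-Glo luminescence after 30 min.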

CC(C)=CC(=O)O
inactive: outcome [1] | outcome [2] | outcome [3] | outcome [4] | outcome [5] | outcome [6] | Potency [7] | outcome [8] | Potency [9]

CC(O)CN(CCCN(C)C)CCCN(C)C (stereo unspecified)
inactive: outcome [1] | outcome [2] | outcome [3] | outcome [4] | outcome [5] | outcome [6] | Potency [7] | outcome [8] | Potency [9]

CCOC(=O)[C@H](CCc1ccccc1)N[C@@H](C)C(=O)N1CCC[C@H]1C(=O)O
inactive: outcome [1] | outcome [2] | outcome [3] | outcome [4] | outcome [5] | outcome [6] | Potency [7] | outcome [8] | Potency [9]

CC1(C)SC(C)(C)SC(C)(C)S1
inactive: outcome [1] | outcome [3] | outcome [4] | outcome [5] | outcome [6] | Potency [7] | outcome [8] | Potency [9]

C1CCCCCCCCCCC1
inactive: outcome [1] | outcome [2] | outcome [3] | outcome [4] | outcome [5] | outcome [6] | activity change, negative = inhibition [7] -5.57% [at 19 µM] | viability change, negative = cytotoxic [8] 0.327% [at 15.8 µM] | activation [9] -0.287% [at 15.8 µM]

CCCCNc1ccccc1
inactive: outcome [1] | outcome [2] | outcome [3] | outcome [4] | outcome [5] | outcome [6] | Potency [7] | outcome [8] | Potency [9]

Nc1ncnc2c1ncn2Cc1c(F)cccc1Cl
inactive: outcome [1] | outcome [2] | outcome [3] | outcome [4] | outcome [5] | outcome [6] | Potency [7] | outcome [8] | Potency [9]

CCC(C)(C)C1CCC(OC)CC1 (stereo unspecified)
inactive: outcome [1] | outcome [2] | outcome [3] | outcome [4] | outcome [5] | outcome [6] | Potency [7] | outcome [8] | Potency [9]

COc1cc(C)cc(O)c1
inactive: outcome [1] | outcome [2] | outcome [3] | outcome [4] | outcome [5] | outcome [6] | Potency [7] | outcome [8] | Potency [9]

CC(C)CCCC(C)NCCC(C)C (stereo unspecified)
inactive: outcome [1] | outcome [2] | outcome [3] | outcome [4] | outcome [5] | outcome [6] | Potency [7] | outcome [8] | Potency [9]

CN(C)N=Nc1ccccc1
inactive: outcome [1] | outcome [2] | outcome [3] | outcome [4] | outcome [5] | outcome [6] | Potency [7] | outcome [8] | Potency [9]

O=S(=O)(O)c1ccccc1O
inactive: outcome [1] | outcome [2] | outcome [3] | outcome [4] | outcome [5] | outcome [6] | Potency [7] | outcome [8] | Potency [9]

COc1ccc2cc(C=O)ccc2c1
inactive: outcome [1] | outcome [2] | outcome [3] | outcome [4] | outcome [5] | outcome [6] | Potency [7] | outcome [8] | Potency [9]

Nc1[nH]c(=O)ncc1F
inactive: outcome [1] | outcome [2] | outcome [3] | outcome [4] | outcome [5] | outcome [6] | Potency [7] | outcome [8] | Potency [9]

CCCCCCCCCCCCI
inactive: outcome [1] | outcome [2] | outcome [3] | outcome [4] | outcome [5] | outcome [6] | Potency [7] | outcome [8] | Potency [9]

COC(=O)CCCCCCCCC(=O)OC
inactive: outcome [1] | outcome [2] | outcome [3] | outcome [4] | outcome [5] | outcome [6] | Potency [7] | outcome [8] | Potency [9]

N#CCN(CC#N)CCN(CC#N)CC#N
inactive: outcome [1] | outcome [2] | outcome [3] | outcome [4] | outcome [5] | outcome [6] | Potency [7] | outcome [8] | Potency [9]

C=C(C)C(=O)NCCCN(C)C
inactive: outcome [1] | outcome [2] | outcome [3] | outcome [4] | outcome [5] | outcome [6] | Potency [7] | outcome [8] | Potency [9]

C=C(C)[C@H]1CC=C(C)CC1
inactive: outcome [1] | outcome [2] | outcome [4] | outcome [5] | outcome [6] | Potency [10] | outcome [8] | Potency [9]

CCCCc1ccc(N)cc1
inactive: outcome [1] | outcome [2] | outcome [3] | outcome [4] | outcome [5] | outcome [6] | Potency [7] | outcome [8] | Potency [9]

CCCCCCCCC=O
inactive: outcome [1] | outcome [2] | outcome [4] | outcome [5] | outcome [6] | Potency [10] | Potency [7] | outcome [8] | Potency [9]

O=C(O)/C=C/c1ccc(/C=C/C(=O)O)cc1
inactive: outcome [1] | outcome [2] | outcome [3] | outcome [4] | outcome [5] | outcome [6] | Potency [7] | outcome [8] | Potency [9]

[O-][N+](=Nc1ccccc1)c1ccccc1
inactive: outcome [1] | outcome [2] | outcome [3] | outcome [4] | outcome [5] | outcome [6] | Potency [7] | outcome [8] | Potency [9]

CCn1c(=O)c2c(nc(/C=C/c3ccc(OC)c(OC)c3)n2C)n(CC)c1=O
inactive: outcome [1] | outcome [2] | outcome [3] | outcome [4] | outcome [5] | outcome [6] | Potency [7] | outcome [8] | Potency [9]

CC(C)(C)N(CCO)CCO
inactive: outcome [1] | outcome [2] | outcome [3] | outcome [4] | outcome [5] | outcome [6] | Potency [7] | outcome [8] | Potency [9]

CN(C)CCOC(c1ccc(Cl)cc1)c1ccccn1 (stereo unspecified)
inactive: outcome [1] | outcome [2] | outcome [3] | outcome [4] | outcome [5] | outcome [6] | Potency [7] | outcome [8] | Potency [9]

COC[C@H](c1ccc(C(F)(F)F)cc1)N1CCN(C2(C)CCN(C(=O)c3c(C)ncnc3C)CC2)C[C@H]1C
inactive: outcome [1] | outcome [2] | outcome [3] | outcome [4] | outcome [5] | outcome [6] | Potency [7] | outcome [8] | Potency [9]
